HttQ103 aggreg: reduces HttQ103-GFP aggregates in PC12 cells. PC12 HttQ103-GFP aggregates, Acumen cytometry, 40 h. Potency, µM (series often up to 46.1 µM), most hits filed as inhibitors. actives 1.1% (n = 220,000); active = well fitted curve in the direction sought with a large enough effect; inconclusive = small, poorly fitted or top-dose-only effect, or another doubt; inactive = no such curve, though single readings can be large; an effect the other way counts as inactive or inconclusive; note: nearly all actives have a fitted effect of over 60% in size
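Compounds (qHTS titration) were added to PC12 cells expressing an ecdysone-driven HTT exon 1 Q103–GFP fusion after induction with 100 nM tebufenozide. Aggregate formation was measured as GFP objects in cell lysates.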
RGS12 GoLoco inh: RGS12 GoLoco-Gai1 interaction inhibition; P63096; Gai1:RGS12 GoLoco peptide FP, rhodamine, 10 min; Potency, µM (doses to about 61.6 µM), most hits filed as inhibitors; actives 0.44% (n = 230,000); AID 880; active = well fitted inhibition curve with a large enough effect, not every such curve was filed as active; inactive = no such curve, though single readings can be large or run the other way; note: nearly all actives have a fitted effect of over 30% in size
Target sequence (P63096 whole entry, looked up): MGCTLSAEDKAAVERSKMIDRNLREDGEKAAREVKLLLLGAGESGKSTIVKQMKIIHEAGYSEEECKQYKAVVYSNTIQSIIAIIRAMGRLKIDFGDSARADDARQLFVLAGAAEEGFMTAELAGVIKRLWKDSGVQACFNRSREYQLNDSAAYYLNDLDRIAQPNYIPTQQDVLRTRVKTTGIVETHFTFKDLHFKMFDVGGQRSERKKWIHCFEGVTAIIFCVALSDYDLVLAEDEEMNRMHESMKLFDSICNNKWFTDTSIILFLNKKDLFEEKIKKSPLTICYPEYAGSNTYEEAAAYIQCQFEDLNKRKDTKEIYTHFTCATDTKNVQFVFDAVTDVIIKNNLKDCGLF
ALDH1A1 block: ALDH1A1 (human) enzyme inhibition; P00352; AID 1030; Purified ALDH1A1, NADH fluorescence, propionaldehyde substrate; Potency, µM (doses to about 75.3 µM), usual class: inhibitors; actives 7.3% (n = 220,000)
HTT cytoprotect: cytoprotection in Huntington HTT-Q103 PC12 cell model. PC12 HTT-Q103 induced, cytoprotection, ATP luminescence, 40 h. Potency, µM (doses to about 56.4 µM), hits mostly activators. actives 0.14% (n = 230,000); active = well fitted curve in the direction sought with a large enough effect; inconclusive = small, poorly fitted or top-dose-only effect, or another doubt; inactive = no such curve, though single readings can be large; an effect the other way counts as inactive or inconclusive; note: nearly all actives have a fitted effect of over 45% in size
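Compounds added alongside 100 nM tebufenozide, which induces toxic Q103 huntingtin exon 1-GFP in stable PC12 cells; surviving cells quantified by luminescent ATP measurement. Medium: phenol red-free DMEM, 5% equine and 5% calf serum.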
HPGD block: blocks human HPGD enzyme activity; purified HPGD, NADH fluorescence kinetic, PGE2 substrate; P15428; actives 4.3% (n = 150,000); AID 894; Potency, µM, actives largely listed as inhibitors
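NADH formation kinetics: reaction with 30 uM PGE2 and 1 mM NAD+ (final), 20 nM enzyme, Tris-HCl pH 8 with Tween 20, after 15 min compound preincubation at room temperature. Fluorescence change, last versus first of five reads.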
PNC assembly inh: inhibitors of perinucleolar compartment assembly; PC3M PTB-GFP, PNC prevalence imaging, 16 h; stronger effect = lower value; activity change (PNC), negative = inhibition, % at 10 µM; actives 3.1% (n = 140,000); AID 2417;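 active = readout at or below -70, meaning at least 70% loss of cells showing the perinucleolar compartment, a nuclear body marking cancer cells; inconclusive = readout between -30 and a set limit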
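Read-out is percentage of cells bearing a perinucleolar compartment, from automated 20x imaging of fixed, Hoechst-stained PC3M PTB-GFP cells. Cells were seeded 4 h, then exposed 16 h to compound (23 nl of library stock) in duplicate plates.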
Hits are given with their value; – = inactive; ? = inconclusive; · = not tested or not shown; [ ] = remark or other dose. A selection: hits, their analogues and other compounds. The true share with any hit is near 11%. Unless noted, calls come from the whole dose curve; as a rule, active = well fitted inhibition curve with a large enough effect (not every such curve was filed as active); inconclusive = small, poorly fitted or top-dose-only effect, or another doubt; inactive = no such curve, though single readings can be large or run the other way.

SMILES | HttQ103 aggreg | RGS12 GoLoco inh | ALDH1A1 block | HTT cytoprotect | HPGD block | PNC assembly inh
O=C(NN1C(=O)C2C3C=CC(O3)C2C1=O)c1cccc(O)c1 (stereo not drawn) | – | – | 20µM | –[10 µM] | – | –
O=C(O)C1CCN(C(=O)CSc2nc3ccccc3s2)CC1 | – | – | – | – | · | ·
CCC(CC)c1nnc(NC(=O)c2cc([N+](=O)[O-])ccc2N2CCCCC2)s1 | – | – | 7.9µM | –[10 µM] | – | –
Cn1c(=O)c2c(nc(NCCc3ccccc3)n2CC(=O)NCCc2ccccc2)n(C)c1=O | – | – | – | –[10 µM] | – | ?
O=C(c1ccccc1)N1CCN(C2c3cccc4cccc(c34)C2NS(=O)(=O)c2ccccc2)CC1 (stereo not drawn) | ? | – | 11.2µM | – | – | –
COc1ccccc1OCc1ccc(C(=O)N/N=C/c2ccco2)cc1 | – | – | – | · | – | -114
O=C(O)[C@H](/C=C\c1ccccc1)c1ccccc1 | · | –[14.2 µM] | –[13.5 µM] | –[10 µM] | – | ·
Cc1onc(-c2ccccc2Cl)c1C(=O)OCN1C(=O)c2ccccc2C1=O | – | – | – | – | 11µM | –
COc1cccc(/C=N/NC(=O)c2ccc(=O)n(C)c2)c1O | 7.9µM | – | – | –[10 µM] | – | ?
COc1ccccc1CNc1ccnc(-c2ccccc2CN(C)C)n1 | · | – | – | – | · | ·
O=C(Cc1nn[nH]n1)c1ccccc1O | ? | – | – | · | – | ?
CC(=O)N/C(=C/c1ccccc1)C(=O)N1CCCCC1 | – | · | ? | –[10 µM] | · | ?
O=C(NCCn1ccc2ccccc21)c1ccc(S(=O)(=O)N2CCCCC2)cc1 | ? | – | ? | – | ? | -81.1
C=C1CCC2[C@](C)(CO)[C@H](O)CC[C@@]2(C)[C@@H]1C/C=C1/C(=O)OC[C@H]1O (stereo partly drawn) | · | – | – | 7.08µM | – | ·
COc1ccc(-c2cc(C(=O)OCC(=O)N(C)C3CCS(=O)(=O)C3)c3ccccc3n2)cc1OC (stereo not drawn) | – | – | – | – | · | ·
COc1ccc(NC(=O)c2cc3c(Cl)nc4ccccc4c3s2)cc1OC | – | – | – | –[10 µM] | – | -88
CCCN1C(=O)/C(=C/c2ccc(N3CCOCC3)cc2)NC1=S | – | – | 6.3µM | – | · | ·
Cc1cc(Cl)c(OCCN2C(=O)NC(C)(C)C2=O)c(Br)c1 | – | – | – | –[10 µM] | – | –
COc1cc(C(=S)N2CCN(c3cccc(Cl)c3)CC2)ccc1O | –[9.22 µM] | – | 3.5µM | –[10 µM] | · | ·
CC1=NN(Cc2ccccc2)C(=O)/C1=C\c1ccc(N(C)C)cc1 | – | – | 14.1µM | –[10 µM] | – | –
Cc1ccc(S(=O)(=O)CCC(=O)Nc2ccc(S(=O)(=O)N(C)C)cc2)cc1 | – | – | – | · | · | ·
C=CCN1C(=O)/C(=c2\sc3nc(=O)c(Cc4ccc(OC)c(OC)c4)nn3c2=O)c2ccccc21 | –[9.22 µM] | – | 3.16µM | –[10 µM] | · | ·
COc1cc(-c2ccccc2)nc2ccccc12 | – | – | – | –[10 µM] | 28µM | –
O=C(N=C1N=C2C=CC(Br)=CN2Cc2ccccc21)c1ccc([N+](=O)[O-])cc1[N+](=O)[O-] | –[9.22 µM] | – | · | –[10 µM] | · | ·
C/C(CCN1CCCCc2nc(C)c(C)cc21)=N\O[C@@H](C)c1cc(-c2c(C)cc(C)cc2C)no1 | · | · | –[13.5 µM] | –[10 µM] | · | ·
SMILES | HttQ103 aggreg | RGS12 GoLoco inh | ALDH1A1 block | HTT cytoprotect | HPGD block | PNC assembly inh
Cc1cc(S(=O)(=O)Nc2cccc(Cl)c2)c(C)s1 | – | – | – | – | · | ·
CCOC(=O)C1=NN(c2ccccc2)C(=O)/C1=C\c1ccc(N(C)C)cc1 | – | – | 1.58µM | –[10 µM] | 12.6µM | –
Cc1ccc(-c2csc(=S)n2CC(=O)OCC(=O)NCc2ccc(F)cc2)cc1 | – | – | 13µM | – | 16µM | –
Cc1ccc(/C=N/n2c(-c3ccc(Cl)cc3)n[nH]c2=S)s1 | – | – | – | – | · | ·
COc1ccc(N2CCN(C(=O)CSc3nnc(Cn4nnc5ccccc54)n3C)CC2)cc1 | – | – | 14.1µM | – | – | ?
C=C1c2c(Cl)ccc(O)c2C(O)=C2C(=O)[C@@]3(O)C(O)=C(C(N)=O)C(=O)[C@@H](N(C)C)[C@@H]3[C@@H](O)[C@H]12 | – | – | ? | ? | – | ·
Cc1ccc2[nH]c(=O)c(CNC(C)(C)C)cc2c1 | – | – | ? | –[0.074 µM] | ? | -107
OC(CN1CCN(Cc2ccccc2)CC1)c1ccccc1 (stereo not drawn) | – | – | – | – | · | ·
COC(=O)CC1C(=O)NCCN1C(=O)c1sc2ccccc2c1Cl (stereo not drawn) | –[9.22 µM] | – | · | –[10 µM] | · | ·
O=C(O)CCC(=O)NNC(=O)c1cccc(Br)c1 | – | – | – | –[10 µM] | – | –
CN(C)c1cccc(C(=O)OCC(=O)Nc2nccs2)c1 | – | – | – | –[10 µM] | – | ?

Assay outcomes as filed in PubChem BioAssay.
